Source: PubChem
PI5P4K alpha inh – inhibitors of human PI5P4K alpha; P48426; PI5P4Kalpha enzyme, ADP-Glo luminescence, 60 min; stronger effect = lower value; max response, %; 330,000 tested, 1.2% active; AID 652105; active = max response of -50% or lower; inconclusive = between -30% and -50%; inactive = -30% or higher; also: value at the top dose of about 77 µM; % is scaled to controls: 0 for no effect and ±100 for the full control effect
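ADP-Glo luminescence end-point after a 60 min room-temperature kinase reaction. PI5P4Kalpha and substrate in HEPES pH 7.4 buffer with EGTA, 0.1% CHAPS and 5% DMSO; ATP at 5 microM final.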
PLK1 PBD block – inhibitors of human PLK1 polo-box domain binding | Potency, µM, for the others: max response, negative = inhibition, usual class: inhibitors | 360,000 tested, 2.8% active | Plk1 PBD binding of FITC phosphopeptide, fluorescence polarization; also: potency is read from the fitted curve at half-maximal effect; series mostly up to about 57 µM; % is scaled to controls: 0 for no effect and ±100 for the full control effect; nearly all actives have a fitted effect of over 65% in size
Target sequence (P53350 whole entry, looked up, the tested form may be a part): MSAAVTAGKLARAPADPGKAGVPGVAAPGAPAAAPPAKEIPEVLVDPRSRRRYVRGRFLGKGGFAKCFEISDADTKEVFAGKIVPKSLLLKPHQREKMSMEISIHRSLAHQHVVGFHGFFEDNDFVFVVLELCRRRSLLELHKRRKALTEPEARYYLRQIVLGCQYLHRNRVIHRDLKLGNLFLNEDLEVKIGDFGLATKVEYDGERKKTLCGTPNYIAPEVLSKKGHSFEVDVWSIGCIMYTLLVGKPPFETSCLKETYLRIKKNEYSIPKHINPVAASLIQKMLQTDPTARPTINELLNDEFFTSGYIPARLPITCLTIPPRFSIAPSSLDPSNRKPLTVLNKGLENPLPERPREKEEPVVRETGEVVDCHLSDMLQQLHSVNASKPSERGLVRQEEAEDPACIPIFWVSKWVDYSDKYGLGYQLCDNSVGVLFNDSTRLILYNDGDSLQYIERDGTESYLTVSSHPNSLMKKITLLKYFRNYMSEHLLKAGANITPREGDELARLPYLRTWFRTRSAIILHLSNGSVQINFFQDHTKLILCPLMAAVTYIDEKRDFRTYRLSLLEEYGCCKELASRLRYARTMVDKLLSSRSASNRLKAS
G9a block – G9a (human) methyltransferase inhibition. AID 504332. G9a H3K9 monomethylation, AlphaScreen, 2 h. Potency, µM (series often up to 102 µM), for the others: at the highest dose activity, negative = inhibition, actives largely listed as inhibitors. Q96KQ7. 350,000 tested, 8.8% active; also: potency is read from the fitted curve at half-maximal effect; % is scaled to controls: 0 for no effect and ±100 for the full control effect; nearly all actives have a fitted effect of over 75% in size
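Readings reflect AlphaScreen signal from monomethyl-H3K9 antibody detection. HMT at 20 nM; substrate b-H3K9 500 nM; cofactor SAM 20 uM; 2 h RT reaction; compounds tested as titrations in qHTS with 15 min preincubation.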
HP1b chromo inh – blocks HP1-beta chromodomain binding to methylated histone tails | AlphaScreen HP1-beta / biotin-H3K9me3 peptide binding | Potency, µM (series often up to 114 µM), for inactives: at the highest dose activity change, negative = inhibition, usual class: inhibitors | 390,000 tested, 0.56% active | AID 540317; also: potency is read from the fitted curve at half-maximal effect; nearly all actives have a fitted effect of over 70% in size
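Compound inhibition of the preformed complex between 50 nM HP1-beta and 50 nM biotinylated H3K9me3 peptide was read by AlphaScreen. Buffer was PBS pH 7.4 with 0.01% Tween-20. Incubations ran 30 min at room temperature, with 10 ug/mL donor/acceptor beads.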
JMJD2A Tudor inh – inhibitors of human JMJD2A Tudor domain; 390,000 tested, 4.4% active; AlphaScreen JMJD2A-Tudor / H3K4me3 peptide binding; Potency, µM (highest dose often 114 µM), inactives show at the highest dose activity change, negative = inhibition, most hits filed as inhibitors; O75164; AID 504339; also: potency is read from the fitted curve at half-maximal effect; % is scaled to controls: 0 for no effect and ±100 for the full control effect; nearly all actives have a fitted effect of over 50% in size
BAZ2B inh – inhibitors of human BAZ2B bromodomain; Q9UIF8; AlphaScreen BAZ2B-H3K14Ac peptide displacement; Potency, µM (series often up to 114 µM), for inactives: at the top dose activity change, negative = inhibition, most hits filed as inhibitors; 360,000 tested, 4.4% active; also: potency is read from the fitted curve at half-maximal effect; % is scaled to controls: 0 for no effect and ±100 for the full control effect; nearly all actives have a fitted effect of over 60% in size
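BAZ2B (50 nM) with biotin-H3(5-23)K14Ac peptide (50 nM) in PBS pH 7.4, 0.01% Tween-20, preformed 30 min, then compound 30 min at room temperature; top concentration 110uM. AlphaScreen streptavidin donor/nickel chelate acceptor beads (10 ug/mL final), 20 min dark, signal read.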
* marks the source's active call; other numbers are inactive results; ? = inconclusive; . = not tested or not shown; ! = repeats disagree; [ ] = another dose, or the depositor's remark. This is a sample that favours compounds with a hit; in the whole collection about 12% have one here. Unless noted, calls follow the shape of the dose curve; as a rule, active = well fitted curve in the direction sought with a large enough effect; inconclusive = small, poorly fitted or top-dose-only effect, or another doubt; inactive = no such curve, though single readings can be large; an effect the other way counts as inactive or inconclusive.

SMILES	PI5P4K alpha inh	PLK1 PBD block	G9a block	HP1b chromo inh	JMJD2A Tudor inh	BAZ2B inh
COc1ccc(NC(=O)CSc2n[nH]c(-c3ccccc3)n2)cc1S(N)(=O)=O	0	-9%	32%[12.7 µM]	13%	-19%	9%
O=C(Nc1ccccc1)c1ccc(CSc2ncccn2)cc1	1	1%	42%[0.501 µM]	15%	-5%	45µM*
Cc1ccc(O)c(NC(=O)CSc2n[nH]c(-c3ccccc3)n2)c1	-6	-5%	9%	22%	-24%	-27%
COc1ccc(CCNC(=O)c2ccc3c(c2)N=C(C)c2ccccc2S3)cc1OC	.	.	3%[59 µM]	-6%	?	-27%
O=C(Cc1c(O)c2ccccc2[nH]c1=O)NCc1ccccc1F	-13	-2%	71µM*	17%	-5%	-2%
COc1cccc(/C=N/Nc2snc(SC)c2C#N)c1	-1	?	?	10%	-17%	-37%
Cc1cc(NC(c2cccnc2)c2ccc3cccnc3c2O)no1 (configuration not stated)	-10	1%	35µM*	26%	32µM*	7.9µM*
CCOC(=O)c1sc2nc(SCC(=O)N(CC)CC)n(CCCN3CCCC3=O)c(=O)c2c1C	3	-3%	15%[59 µM]	36%	-21%	79µM*
CSc1nsc(N/N=C/c2ccccc2)c1C#N	5	-9%	-45%	17%	-17%	-24%
CC(C)c1noc(-c2ccccc2OCC(=O)Nc2cccc([N+](=O)[O-])c2)n1	.	.	-34%[59 µM]	8%	-18%	-13%
CC(C)CC(=O)N1CCC(N(CCc2ccccc2)Cc2ccccc2)CC1	2	-5%	22µM*	?	28µM*	50µM*
CSc1nc2sc3c(c2c(=O)n1-c1ccc(C)cc1)CCCC3	.	.	-38%[59 µM]	26%	-8%	0%
CC(=O)c1ccc(NCC(=O)N2CCN(c3ccccc3)CC2)cc1	-13	-11%	14µM*	42%	0%	-32%
CCOC(=O)C(CC)Sc1nnc2cc(C)c3ccccc3n12 (configuration not stated)	-2	3%	.	25%	8%	.
CCc1cc(=O)oc2cc(C)c(CN3CCCC3)c(O)c12	.	?	45µM*	-51%	20µM*	18µM*
COc1ccc(/C=N/c2oc(C)c(C)c2C#N)c(OC)c1	0	2%	50µM*	32%	12%	-8%
CC(=O)Nc1cc(ON=C(C)C)cc([N+](=O)[O-])c1	-2	-2%	-1%	24%	-6%	-10%
Cc1ccc(NC2CCCN(C(=O)c3ccoc3)C2)cc1C (configuration not stated)	7	-4%	79µM*	27%	-28%	?
Cc1ccc(OC(C)C(=O)N2CC(=O)Nc3ccccc32)cc1 (configuration not stated)	0	0%	3.5µM*	23%	-13%	-8%
Cc1ccc(S(=O)(=O)Nc2c(Cl)c(Cl)c(O)c3ccccc23)cc1	.	.	1.3µM*	.	.	45µM*
COc1ccc(N2CCN(C(=O)c3[nH]c4ccc(OC)cc4c3C)CC2)cc1	-14	27µM*	40µM*	?	28µM*	?
Cc1ccc(S(=O)(=O)N2CCN(C(=O)CSc3nnc(C)c(=O)[nH]3)CC2)cc1	2	-9%	56µM*	46%	-20%	2%
O=C(N/N=C\c1cccc([N+](=O)[O-])c1O)C1COc2ccccc2O1 (configuration not stated)	-69*	-5%	-3%[59 µM]	11%	?	35µM*
COc1ccc(/C=C2\SC(=S)N(CCCC(=O)Nc3ccc(O)cc3)C2=O)cc1	7	-12%	-52%	23%	-19%[11.4 µM]	-31%
COc1ccc(C(=O)NC(=S)Nc2ccccc2N2CCOCC2)cc1Br	-1	-23%	-7%[59 µM]	?	?	?
SMILES	PI5P4K alpha inh	PLK1 PBD block	G9a block	HP1b chromo inh	JMJD2A Tudor inh	BAZ2B inh
Cc1cc(/C=N/NC(=O)c2cccc(N(C)C)c2)c(C)n1-c1cc(C(=O)O)cc(C(=O)O)c1	?	?	11µM*	32µM*	40µM*	.
Brc1cc(Br)cc(CN2CCSCC2)c1	0	0%	.	54%	5%	18%
COCCNC(C)C(=O)Nc1ccc(Br)cc1 (configuration not stated)	.	-6%	11µM*	-35%	4µM*	50µM*
Cc1[nH]c2ccccc2c1N=Nc1ccc(F)cc1	59	-14%	40µM*	?	89µM*	32µM*
O=C(NC(=S)Nc1cc([N+](=O)[O-])ccc1O)C1CC1	?	-23%	7%	-1%	-29%	-27%
C=C(CN(C)C)C(=O)c1ccc2c(c1)OCO2	4	15µM*	.	?	14µM*	.
O=[N+]([O-])c1ccc(/C=N/n2c(COc3ccccc3)n[nH]c2=S)cc1	-2	?	?	-16%	79µM*	?
OCCOCCn1c(C(CO)Nc2nc(-c3cccc(Br)c3)cs2)nc2ccccc21 (configuration not stated)	-3	?	.	-20%	?	.
O=C1c2ccc([N+](=O)[O-])cc2S(=O)(=O)N1Cc1ccccc1	3	-8%	11µM*	?	?	?
Cc1ccc(C(=O)C2=C(O)C(=O)N(Cc3cccnc3)C2c2cccc([N+](=O)[O-])c2)o1 (configuration not stated)	-4	-13%	.	10%	?	?
O=C(COC(=O)c1ccc(F)cc1F)Nc1cccnc1Cl	1	2%	35%[12.7 µM]	34%	5%	-2%
Cc1ccc(S(=O)(=O)N(C)c2nc3ccccc3[nH]c2=S)cc1	-3	11µM*	-133%[59 µM]	35%	-8%[11.4 µM]	?
Cc1nnc(SCC(=O)Nc2nccs2)n(N)c1=O	-10	5%	28%	34%	3%	5%
C[C@H](CO)N1C[C@H](C)[C@@H](CN(C)C(=O)Nc2ccc3c(c2)OCO3)Oc2ccc(NC(=O)CCC(F)(F)F)cc2C1=O	-3	-10%	.	36%	-19%	.
Cc1sc2nc(SCC(=O)N3CCOCC3)[nH]c(=O)c2c1-c1ccccc1	-20	?	45µM*	12%	-17%	-18%
CC(C)OC(=O)CSc1nnc(Cc2ccccc2)n1Cc1ccco1	.	-8%	8.9µM*	8%	-12%	6%
CCc1cccc(OCCCCNCCCOC)c1	-3	-11%	13µM*	?	6.3µM*	?
COc1ccccc1N1CCN(CC2CN3C(=O)N(C)c4ccccc4C3=N2)CC1 (configuration not stated)	.	.	-4%[59 µM]	.	.	.
CCCOc1ccc(C2Nc3cccc4cccc(c34)N2)cc1	-2	-6%	40µM*	?	40µM*	?
CCCCNCCCOc1ccc(C)cc1Br	5	-11%	50µM*	?	20µM*	56µM*
O=C(O)c1cc(-c2ccco2)[nH]n1	-13	-6%	?	25%	79µM*	4%
COc1ccc(CCCNC(=O)C2Cc3c(-c4ccccc4)ccnc3O2)cc1 (configuration not stated)	-27	-3%	.	.	.	.
CCCOc1cccc(C2C(C(=O)c3ccco3)=C(O)C(=O)N2CCN(CC)CC)c1 (configuration not stated)	4	-6%	?	32%	-20%	0%
O=[N+]([O-])c1ccccc1S(=O)(=O)N1CCN(Cc2cc3c(cc2O)OCO3)CC1	-7	?	2.5µM*	-5%	?	.
O=C(/C=C/c1ccccc1)Nc1cccc(S(=O)(=O)Nc2ccccc2F)c1	-61*	1.2µM*	1.6µM*	?	45µM*	45µM*
CC(C)(C)NC(=O)C(c1ccncc1)N(C(=O)Cn1nnc(-c2ccc(F)cc2)n1)c1ccccc1 (configuration not stated)	-4	27µM*	22µM*	-4%	?	?
